This passage reports growth results from PubChem BioAssay (NCI).

Holding throughout (experiment): NCI-60 one-dose screen, 48 h (100 = growth as untreated, 0 = no growth, -100 = all killed)
Holding throughout (details): 10 µM

Experiment [1] relates to RPMI-8226 leukemia.
Experiment [2] deals with OVCAR-8 ovarian.
Experiment [3] relates to OVCAR-5 ovarian.
Experiment [4] deals with OVCAR-4 ovarian.
Experiment [5] concerns SK-OV-3 ovarian.
Experiment [6] concerns IGROV1 ovarian.
Experiment [7] concerns OVCAR-3 ovarian.
The test system of experiment [8] is HS 578T breast.
Experiment [9] deals with NCI/ADR-RES ovarian.
In experiment [10] the test system is T-47D breast.

Each structure is given as a SMILES string. Compounds without any hit were thinned out: in the full panel of roughly 83,000, 20% have a hit.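 Values shown are percent growth following 48 h exposure of cells in 96-well plates to a single concentration of compound; below 10 was considered active.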 Values without a mark were called inactive. Calls of active or inactive are those of the source.

For the compound `COc1ccc2c(c1)sc1nc(-c3ccccc3)c(-c3ccsc3)n12`, the growth in [1] is 15.2%; in experiment [2], 30.8%; in [3] it was 51.6%; in experiment [4] it was 62.8%; in experiment [5], 23.5%; in experiment [6], 31.1%. The growth was -51.6% (active) in [7], 3.75% (active) in experiment [8] and 9.35% (active) in experiment [9].
Turning to `COC(=O)C(C(C[N+](=O)[O-])c1ccccc1)=P(c1ccccc1)(c1ccccc1)c1ccccc1` (centres undefined), the growth is -28.2% (active) in [1]; 93.4% in experiment [2]; 96.5% in [3]; 98.3% in experiment [4]; 95.7% in [5]; 66% in experiment [6]. The growth in [7] was 89.5%; in experiment [8], 110%; in experiment [9], 103%; in experiment [10] it was 83.9%.
With `CC[C@H]1CCC/C=C/[C@@H]2C[C@H](O)C[C@H]2[C@H](O)/C=C/C(=O)O1`, the growth in [1] is -3.82% (active); in [2], 0.0361% (active); in experiment [3], 7.93% (active); in [4], 29%; in experiment [5] it was 21.3%; in [6] it was -2.68% (active). The growth was -58.5% (active) in [7], 13.7% in [8] and 2.15% (active) in experiment [9].
`CCOC(=O)N1C=CC2C=CC1C1C=CC=CC2N1C(=O)OCC` (centres undefined): the growth in experiment [1] was 89.5%; in [2] it was 96.5%; in experiment [3], 95%; in experiment [4], 97.8%; in experiment [5] it was 97%; in experiment [6], 97.8%. Further, the figures for the growth in experiment [7], in [8] and in experiment [9] were 100%, 87.5% and 95.3%, respectively.
In the case of `NC1(C(=O)O)CSSC1`, the growth in [1] was 100%; in [2], 40.7%; in experiment [3], 113%; in [4], 76.8%; in experiment [5], 108%; in experiment [6], 90%. Besides, the growth in [7] was 93%; in experiment [8] it was 53.6%; in experiment [9] it was 59.8%.
In the case of `CC12O[C@H](C[C@@H](OC(=O)c3ccccc3)[C@H]1O)n1c3ccccc3c3c4c(c5c6ccccc6n2c5c31)C(=O)NC4=O`, the growth in experiment [1] was 54.6%; in [2], 86.5%; in experiment [3], 59.3%; in experiment [4], 84.5%; in [5], 12.6%; in [6], 62%. Moreover, the growth in experiment [7] is 103%; in [8] it was 69.3%; in experiment [9], 77.8%; in experiment [10] it was 59.3%.
Turning to `C#Cc1ccc(-n2c(/C=C/c3ccc4ccccc4c3)nc3ncccc3c2=O)cc1`, the growth is -8.86% (active) in experiment [1]; 38.5% in experiment [2]; 105% in experiment [3]; -3.79% (active) in [4]; 68.9% in experiment [5]; 52.7% in experiment [6]. For the same compound, the values for the growth in experiment [7], in [8] and in experiment [9] were 17%, 72.8% and 42.5%, respectively.
`O=C(/C(=C/c1ccccc1)CN1CCCCC1)c1ccccc1`: the growth was -6.34% (active) in [1]; 11% in experiment [2]; -66.5% (active) in experiment [3]; 12% in experiment [4]; 31% in experiment [5]; -7.89% (active) in [6]. Moreover, the growth in experiment [7] is -92.7% (active); in experiment [8], 47.5%; in [9], 4.84% (active).
Turning to `CC(C)(C)NC/C(=C\c1ccccc1)C(=O)c1ccccc1`, the growth in experiment [1] was -0.943% (active); in [2] it was -29.1% (active); in experiment [3], -42.7% (active); in experiment [4] it was 30.7%; in [5], 57.9%; in experiment [6], 0.595% (active). Besides, the growth was -43.1% (active) in experiment [7], 38.2% in [8] and -30.7% (active) in experiment [9].
Regarding `CCC(=O)N1C/C(=C/c2ccc(Cl)cc2)C(=O)/C(=C/c2ccc(Cl)cc2)C1`, the growth in [1] was -37% (active); in [2], 1.63% (active); in experiment [3], 2.37% (active); in experiment [4], 8.11% (active); in [5] it was -34.8% (active); in experiment [6], -66.1% (active). Besides, the growth in experiment [7] was -47.2% (active); in experiment [8] it was 22.2%; in experiment [9], 14.9%.
Turning to `O=[N+]([O-])c1cccc(N=Cc2ccc3c(c2)OCO3)c1`, the growth in [1] is 104%; in [2] it was 97.3%; in experiment [3], 116%; in experiment [4], 104%; in [5], 110%; in [6], 109%. Moreover, the growth was 112% in experiment [7], 116% in [8] and 105% in experiment [9].
Regarding `COc1ccc(/C=C/C(=O)Nc2ccc(-c3nc4ccc(OC)cc4s3)cc2)cc1`, the growth was 96.4% in [1]; 106% in experiment [2]; 108% in [3]; 128% in experiment [4]; 104% in experiment [5]; 118% in experiment [6]. Further, the growth in experiment [7] is 124%; in experiment [8], 108%; in experiment [9], 101%.
Regarding `O=c1[nH]c(-c2ccc(Cl)cc2)nc2sc3c(c12)CCCC3`, the growth was 96.7% in [1]; 68% in experiment [2]; 103% in [3]; 86.2% in experiment [4]; 92% in experiment [5]; 82.1% in [6]. Besides, the figures for the growth in experiment [7], in experiment [8] and in experiment [9] were 101%, 104% and 81.8%, respectively.
